# Vif-APOBEC3G blk: Vif-A3G binding inhibition; Q9HC16; HeLa A3G-eYFP + Vif (tagged APOBEC3G with the HIV-1 protein that degrades it), YFP fluorescence, overnight; Potency, µM (titrated, usually from 46.1 µM), inactives show top-dose activity, negative = active, usual class: inhibitors; 410,000 compounds, 0.076% hits; AID 602310; also: potency is read from the fitted curve at half-maximal effect; % is scaled to controls: 0 for no effect and ±100 for the full control effect; nearly all actives have a fitted effect of over 60% in size
# Target sequence (Q9HC16 whole entry, looked up): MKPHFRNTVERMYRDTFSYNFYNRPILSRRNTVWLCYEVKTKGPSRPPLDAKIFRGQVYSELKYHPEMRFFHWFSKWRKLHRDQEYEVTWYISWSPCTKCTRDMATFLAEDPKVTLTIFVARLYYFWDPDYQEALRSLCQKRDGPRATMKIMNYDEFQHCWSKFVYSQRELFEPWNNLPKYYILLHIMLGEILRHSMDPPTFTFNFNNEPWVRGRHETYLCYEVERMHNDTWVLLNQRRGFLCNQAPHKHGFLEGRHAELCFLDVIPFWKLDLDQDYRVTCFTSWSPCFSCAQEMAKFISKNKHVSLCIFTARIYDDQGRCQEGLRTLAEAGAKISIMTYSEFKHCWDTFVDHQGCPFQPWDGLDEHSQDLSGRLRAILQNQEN
#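 HeLa cells stably expressing Vif and C-terminally eYFP-tagged A3G, seeded overnight at 37 deg C, then exposed to compound by pintool overnight at 37 deg C. Rise in yellow fluorescence (Ex 488/Em 500-530, Acumen) marks blocked Vif-driven A3G degradation.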
# SW480 rerep: induces DNA re-replication in SW480 colon adenocarcinoma cells. SW480 DNA re-replication, Hoechst DNA content imaging, 48 h. Potency, µM (highest dose often 46.1 µM), for inactives: at the highest dose re-replication activation, most hits filed as activators. 340,000 compounds, 1.8% hits; also: potency is read from the fitted curve at half-maximal effect; % of control where 0% means no effect; nearly all actives have a fitted effect of over 55% in size
#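 Treated cells incubate 48 hr (37 C, 5% CO2), are stained 40 min with Hoechst, and nuclear fluorescence is enumerated; a rise in nuclei with high DNA signal marks re-replication.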
# Giardia kill: Giardia lamblia killing; Giardia lamblia trophozoite viability; activity change, % at 7.66 µM, hits read low; 340,000 compounds, 0.15% hits; in the data active = activity change below about -80%; inconclusive = between about -30% and that limit;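 also: parasites exposed to compound for two days anaerobically before the ATP read; % is scaled to controls: 0 for no effect and ±100 for the full control effect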
#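 Giardia lamblia trophozoites (100 cells/well) were incubated with compounds for 48 h at 37 deg C under anaerobic conditions. Viability was read as ATP content by one-step luminescence after 15-30 min at room temperature.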
# Vif-A3F inh: blocks the Vif interaction with APOBEC3F | Potency, µM (series often up to 46.1 µM), for the others: at the highest dose activity, negative = active | AID 602313 | HeLa A3F-eYFP + Vif (tagged APOBEC3F with the HIV-1 protein that degrades it), YFP fluorescence increase | 390,000 compounds, 0.2% hits; also: potency is read from the fitted curve at half-maximal effect; % of control where 0% means no effect; nearly all actives have a fitted effect of over 65% in size
#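 HeLa cells stably expressing Vif plus C-terminally eYFP-tagged A3F were seeded, incubated overnight at 37 deg C, dosed with compound, incubated overnight again at 37 deg C. Yellow fluorescence (Ex 488/Em 500-530) reported blocked Vif-mediated A3F-eYFP degradation.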
# IL1B secr inh: blocks inflammasome-driven IL-1 beta release; THP-1 LPS/ATP IL-1B secretion, AlphaLISA, 16 h; active compounds read low; activity change, % at 57.5 µM; 360,000 compounds, 4.7% hits; in the data active = activity change below about -50%; inconclusive = mostly about -30% to -49%; also: % is scaled to controls: 0 for no effect and ±100 for the full control effect
#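 Secreted IL-1B measured by AlphaLISA bead assay after 16 h compound exposure of THP-1 cells; compounds (final up to 57.5 uM) added 1 h before LPS (250 ng/mL) and ATP (1.25 mM) stimulation; lower signal means less secretion.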
# MCF10A rerep: induces DNA re-replication in MCF 10a normal breast cells; MCF 10A DNA re-replication, Hoechst nuclear intensity, 48 h; Potency, µM (top dose mostly 46.1 µM), for inactives: at the highest dose activity, positive = re-replication, actives largely listed as activators; 350,000 compounds, 2.9% hits; also: potency is read from the fitted curve at half-maximal effect; % of control where 0% means no effect; nearly all actives have a fitted effect of over 50% in size
# Active calls of the source: *; u = inconclusive; x = no result shown. Most compounds without a hit are left out; they make up all but 6.9% or so of the library. Unless noted, calls follow the shape of the dose curve; as a rule, active = well fitted curve in the direction sought with a large enough effect; inconclusive = small, poorly fitted or top-dose-only effect, or another doubt; inactive = no such curve, though single readings can be large; an effect the other way counts as inactive or inconclusive.
SMILES,Vif-APOBEC3G blk,SW480 rerep,Giardia kill,Vif-A3F inh,IL1B secr inh,MCF10A rerep
COc1cc(-c2noc(-c3ccc(NC4CCCC4)c([N+](=O)[O-])c3)n2)cc(OC)c1OC,3.2%,x,x,-12.6%,x,x
COc1ccc(NC(=O)CN2CCN(CC(=O)Nc3ccccc3Cl)CC2)cc1Cl,0.7%,1.3%,14.1,-6.7%,-51.4*,10.6%
Cc1cc(C)c2c(-n3cccc3)c(C(=O)NCCCN3CCCCC3)sc2n1,1.0%,x,x,7.9%,x,x
O=C(CNC(=O)OCc1ccccc1)NCC(=O)N1CCCC1C(=O)OCc1ccccc1 (configuration not stated),0.5%,0.7%,-1.2,8.8%,-88.5*,u
Cc1ccc(NC(=O)C(OC(=O)c2ccc(NC(N)=O)cc2)c2ccccc2)cc1Cl (configuration not stated),-16.1%,-12.7%,11.3,-8.9%,-53.0*,u
CCn1nc(C)c(C(=O)Nc2cc(Oc3cc(C)cc(C)c3)cc([N+](=O)[O-])c2)c1C,-14.3%,u,-14.2,-8.0%,6.8,23.1µM*
CCOC(=O)c1[nH]c2c(c1Cc1ccccc1)C(=O)CC(c1ccc(Cl)cc1)C2 (configuration not stated),0.9%,x,x,0.4%,x,x
COc1ccc(S(=O)(=O)N2CCC(C(=O)Nc3ccc(Oc4ccccc4)cc3)CC2)cc1OC,2.4%,x,x,2.3%,x,x
CN(c1ccc(/C=C/c2ccccc2)cc1)P1(=O)NCCCO1 (configuration not stated),0.6%,x,x,x,x,x
C[C@@H]1CN([C@H](C)CO)C(=O)c2cc(NC(=O)Cc3ccccc3)ccc2O[C@H]1CN(C)Cc1ccc(Oc2ccccc2)cc1,-8.8%,u,3.9,-2.8%,u,16.4µM*
Cc1ccccc1Cn1c(=O)n(CCCCC(=O)NCCc2ccccc2)c(=O)c2ccccc21,1.6%,x,x,-8.3%,x,x
COc1ccc(CN(Cc2ccccc2)C(=O)C2CC2)cc1COc1ccc(NC(C)=O)cc1,x,x,5.9,x,x,x
COc1ccc(Br)cc1/C=N/NC(=O)c1ccc(COc2ccc3c(c2)CCC3)o1,0.0%,17.8%,12.8,-7.4%,-8.3,11.6µM*
N#C/C(=C\c1cn(-c2ccccc2)nc1-c1cc2ccccc2o1)c1nc2ccccc2[nH]1,-8.6%,2.91µM*,18.5,u,5.8,u
CC(C)OCc1cc(CN2CCN(c3ccccc3)CC2)c(O)c2ncccc12,-0.6%,x,x,-27.4%,x,x
COc1cccc(CCn2c(N)cc(=O)[nH]c2=S)c1OC,x,x,3.6,x,x,x
CCOc1cc(C(=O)Nc2ccc(-c3nc4ccccc4s3)cc2Cl)cc(OCC)c1OCC,2.6%,x,x,-10.6%,x,x
COc1ccc(C(=O)NCCn2cc(SCC(=O)NCCc3ccc(OC)c(OC)c3)c3ccccc32)cc1,-1.6%,x,x,0.4%,x,x
Cc1[nH]c2ccccc2c1NC(=O)CN1CCN(c2cccc(C(F)(F)F)c2)CC1,-2.9%,u,-18.9,-3.6%,7.7,u
CC(NC(=O)CCCCCNC(=O)N1CCn2c1nc1ccccc12)c1ccccc1 (configuration not stated),-6.0%,u,3.4,-4.8%,-53.1*,2.0%
COc1ccc(-c2cc(C(=O)N3CCC3)c3ccccc3n2)cc1OC,0.9%,-6.4%,13.3,-15.9%,-1.8,12.3%
CC1=C(C(=O)OC(C)C)C(c2cccs2)C(C(=O)OC(C)C)=C(C)N1,0.6%,-2.6%,-4.0,5.7%,-72.5*,3.0%
CCOc1ccc(Br)cc1C1=NN(C(C)=O)C(c2ccc([N+](=O)[O-])s2)O1 (configuration not stated),-29.1%,8.2µM*,u,u,-26.1,u
COc1ccccc1N1CCN(C(=O)CN2C(=O)COc3ccc(S(=O)(=O)N4CCOCC4)cc32)CC1,5.2%,x,x,10.4%,x,x
O=C(OCc1ccccc1)/C(=C/c1cccc([N+](=O)[O-])c1)NC(=O)c1ccco1,-10.5%,18.0%,-2.5,0.1%,-50.3*,0.0%
SMILES,Vif-APOBEC3G blk,SW480 rerep,Giardia kill,Vif-A3F inh,IL1B secr inh,MCF10A rerep
Oc1c(CN2CCN(c3ccccc3)CC2)cc(Br)c2cccnc12,1.2%,18.4µM*,-3.3,u,52.8,-1.8%
O=C(NCCN1CCOCC1)C1(C(F)(F)F)C/C(=C/CCO)CCCO1 (configuration not stated),-0.5%,x,14.8,x,x,x
O=C(COc1ccc2c3c(c(=O)oc2c1)CCC3)Nc1ccc(CCO)cc1,1.5%,-7.3%,-22.7,1.4%,-53.0*,-1.5%
Cc1cc(Cl)c(S(=O)(=O)N2CCSCC2)cc1OCC(=O)NC1CCCCC1,1.3%,u,-15.9,-5.5%,-53.6*,u
Cn1c2ccccc2c2cnn(CC(=O)Nc3ccccc3C(F)(F)F)c(=O)c21,-3.7%,x,x,1.4%,x,x
O=C(NCc1nc2ccccc2n1Cc1ccccc1Cl)c1ccccc1,5.0%,x,x,-2.9%,x,x
C=CCOc1ccc(C(=O)/C=C2/C(=O)Nc3ccccc32)cc1,u,u,8.3,-5.7%,-91.7*,u
Cc1nc(Sc2ccc(Br)cc2)c(C#N)c(C)c1[N+](=O)[O-],-8.4%,18.4%,10.6,-2.8%,-104.8*,20.6µM*
O=C(COc1c(F)c(F)c(C(F)(F)F)c(F)c1F)Nc1ccc(N2CCOCC2)c(Cl)c1,-0.2%,1.4%,-13.6,-10.8%,u,u
COc1ccc(/C=C/C(=O)c2ccc(O)cc2)cc1COc1ccc(F)cc1,-0.3%,-10.0%,8.1,-6.0%,-98.0*,3.6%
O=C(CN1C(=O)NC2(CCc3ccccc32)C1=O)c1ccc(Br)cc1 (configuration not stated),-1.1%,-0.7%,35.0,u,-58.8*,26.0%
N=c1ccn2c(n1)OC1C(O)[C@@H](CO)O[C@H]12 (some centres not stated),4.3%,x,8.2,x,x,x
COc1ccc(/C=C/C(=O)C2CC2)cc1COc1cccc(C)c1C,-24.7%,u,-0.4,-4.7%,-62.3*,u
COc1ccc(NC(=O)c2sc3nc(N4CCCC4)c4c(c3c2N)CC(C)(C)OC4)c(OC)c1,1.0%,2.91µM*,-24.1,-12.4%,u,u
O=C(C1=C[C@H](c2ccc(C(F)(F)F)cc2)C[C@H](OCCCCO)O1)N1CCN(Cc2ccc3c(c2)OCO3)CC1,-0.3%,-1.1%,-1.7,-2.6%,-66.6*,0.9%
CC(COc1ccccc1)N1CCC(CO)(CCc2ccccc2)CC1 (configuration not stated),-1.5%,19.7%,-12.7,3.4%,-66.6*,u
O=C(c1cccs1)c1no[n+]([O-])c1C(=O)c1cccs1,u,13µM*,34.8,3.7%,-97.4*,11.6µM*
Cc1ccc(CN2CCCn3nc(C(=O)NCc4cc(C)ccc4C)cc3C2=O)cc1,-0.2%,x,x,-11.2%,x,x

# Assay outcomes from PubChem.
